From PubChem
Rab2A wt mod: modulators of GTP binding to Rab2A wildtype, primary screen, biochemical, dog, bead-based flow cytometry, multiplex | Ras-related protein Rab-2A (Canis lupus familiaris), P61105 | GST-Rab2 wt beads, Bodipy-GTP binding | GTP binding activity, % at 10 µM | 0.19% of 190,000 active | AID 760, 2007;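 active means GTP binding activity at least 20 points away from 100%, either lowered or raised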;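 further: 0% = beads with excess unlabeled GTP and 100% = no-compound control corrected for plate trend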
Rac1 wt GTP bind: wildtype Rac1 GTP binding modulators, primary screen, biochemical, GST-Rac1 beads, flow cytometry, multiplex. GTP binding activity (% of control), % at 10 µM. Ras-related C3 botulinum toxin substrate 1 (Homo sapiens), P63000. 0.27% of 190,000 active. AID 757, 2007. fluorescent GTP binding; actives lie on both sides; 0 = cold GTP competed, 100 = untreated;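 active means GTP binding activity at least 20 points away from the 100% control level, either lower or higher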
Rab7 wt modul: modulators of GTP binding to Rab7, primary screen, biochemical, wildtype, multiplex bead flow cytometry. Rab7 GTPase wild type (dog), Bodipy-FL-GTP binding. GST-Rab7 beads, fluorescent GTP binding; actives lie on both sides; untreated = 100%, excess cold GTP = 0%. GTP binding activity (percent of control), % at 10 µM. 0.055% of 190,000 active. AID 758, 2007;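 active means fluorescent GTP binding to Rab7 beads changed by at least 20 points from the 100% baseline, either direction, mostly lower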;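 further: median green fluorescence of bound Bodipy-FL-GTP per Rab7 bead population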
HRas wt GTP bind: modulators of GTP binding to HRas wildtype, primary screen, biochemical, bead-based flow cytometry, multiplex | AID 759, 2007 | 0.14% of 190,000 active | GTPase HRas (Homo sapiens), P01112 | GST-Ras wt beads, Bodipy-FL-GTP binding; actives lie on both sides | GTP binding activity, % at 10 µM;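 active means GTP binding activity at least 20% away from the 100% baseline, either lowered as inhibitor or raised as activator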;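 further: 0% = unlabeled GTP competition control and 100% = no-compound control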
Target sequence (P01112 whole entry, looked up): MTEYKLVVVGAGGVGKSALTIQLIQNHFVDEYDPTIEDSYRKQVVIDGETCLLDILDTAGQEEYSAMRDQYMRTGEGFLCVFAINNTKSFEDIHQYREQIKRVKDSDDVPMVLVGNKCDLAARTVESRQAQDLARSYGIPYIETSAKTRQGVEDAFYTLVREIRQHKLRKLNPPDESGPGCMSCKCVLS
Cdc42 wt GTP: modulators of GTP binding to wildtype Cdc42, primary screen, biochemical, multiplex bead flow cytometry, Bodipy-GTP | Cell division control protein 42 homolog (Homo sapiens), P60953 | GST-Cdc42 beads; actives lie on both sides | percent activity (GTP binding), % at 10 µM | 0.2% of 190,000 active;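 active means percent activity GTP binding at least 20 points away from the 100% baseline, either down as inhibitor or up as activator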;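 further: median bead fluorescence of bound Bodipy-FL-GTP at 100 nM; 0% = excess unlabeled GTP control and 100% = no compound control; below 100% means less GTP binding so inhibitor and above means activator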
Target sequence (P60953 whole entry, looked up): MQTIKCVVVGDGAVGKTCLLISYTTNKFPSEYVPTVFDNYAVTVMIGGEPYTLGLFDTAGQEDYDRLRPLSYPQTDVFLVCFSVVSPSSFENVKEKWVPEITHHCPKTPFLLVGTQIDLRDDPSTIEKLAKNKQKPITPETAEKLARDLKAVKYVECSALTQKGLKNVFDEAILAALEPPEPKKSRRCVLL
Rac1 mut GTP: GTP binding modulators of activated mutant Rac1, primary screen, biochemical, bead-based flow cytometry, multiplex, fluorescent GTP; GST-Rac1 activated beads; actives lie on both sides; 100% means binding = to untreated wells; Ras-related C3 botulinum toxin substrate 1 (Homo sapiens), P63000; percent activity (GTP binding), % at 10 µM; 0.11% of 190,000 active;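 active means GTP binding at least 20 percentage points away from the 100% baseline, in either direction, so actives lie on both sides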
Starred values were filed as active, the others as inactive; [ ] = another dose, or the depositor's remark. This is a sample that favours compounds with a hit; in the whole collection about 0.38% have one here.

Results for COc1ccc(CCNC(=O)C2CCCN2C(=O)NC2CCCCC2)cc1OC (stereo unspecified) ?
Rab2A wt mod: 128*[activator]; Rac1 wt GTP bind: 143*[activator]; Rab7 wt modul: 99; HRas wt GTP bind: 122*[activator]; Cdc42 wt GTP: 141*[activator]; Rac1 mut GTP: 114

How did CCOc1ccc(C2=Nn3c(nnc3-c3ccco3)SC2)cc1 do in these assays?
Rab2A wt mod: 76*; Rac1 wt GTP bind: 82; Rab7 wt modul: 89; HRas wt GTP bind: 77*; Cdc42 wt GTP: 77*; Rac1 mut GTP: 84

What do the screens show for `Cn1nnnc1SCc1ccc(C(=O)Nc2nccs2)cc1`?
Rab2A wt mod: 72*; Rac1 wt GTP bind: 71*; Rab7 wt modul: 82; HRas wt GTP bind: 73*; Cdc42 wt GTP: 75*; Rac1 mut GTP: 83

Results for N#Cc1c(Nc2ccccc2)c(/C=N/N=C/c2ccccc2)c[nH]c1=O ?
Rab2A wt mod: 81; Rac1 wt GTP bind: 75*; Rab7 wt modul: 81; HRas wt GTP bind: 76*; Cdc42 wt GTP: 81; Rac1 mut GTP: 88

Results for Cn1c(COc2ccc3ccccc3c2)nnc1SCC(=O)OC1CCCCC1 ?
Rab2A wt mod: 99; Rac1 wt GTP bind: 104; Rab7 wt modul: 100; HRas wt GTP bind: 100; Cdc42 wt GTP: 98; Rac1 mut GTP: 96

How did Clc1cccc(Cl)c1CSc1nnc(-c2sccc2-n2cccc2)o1 do in these assays?
Rab2A wt mod: 96; Rac1 wt GTP bind: 97; Rab7 wt modul: 98; HRas wt GTP bind: 98; Cdc42 wt GTP: 95; Rac1 mut GTP: 94

Results for COc1ccc(CNc2nc3c(c(=O)n(Cc4ccc(Br)cc4)c(=O)n3C)n2C)cc1 ?
Rab2A wt mod: 87; Rac1 wt GTP bind: 80; Rab7 wt modul: 92; HRas wt GTP bind: 90; Cdc42 wt GTP: 83; Rac1 mut GTP: 79*

Results for Cc1cccc(-c2nnc3n2N=C(c2ccccc2)CS3)c1 ?
Rab2A wt mod: 94; Rac1 wt GTP bind: 100; Rab7 wt modul: 92; HRas wt GTP bind: 95; Cdc42 wt GTP: 88; Rac1 mut GTP: 96

Results for O=S(=O)(Nc1cccc(-c2cn3cccnc3n2)c1)c1ccc(-c2ccccc2)cc1 ?
Rab2A wt mod: 95; Rac1 wt GTP bind: 95; Rab7 wt modul: 96; HRas wt GTP bind: 97; Cdc42 wt GTP: 93; Rac1 mut GTP: 94

What do the screens show for `O=C(Cc1c(O)c2ccccc2[nH]c1=O)NC1CCCCCC1`?
Rab2A wt mod: 100; Rac1 wt GTP bind: 103; Rab7 wt modul: 99; HRas wt GTP bind: 101; Cdc42 wt GTP: 103; Rac1 mut GTP: 99

Results for S=C(NCCc1ccccc1)N1CCn2cccc2C1c1cccnc1 (stereo unspecified) ?
Rab2A wt mod: 80; Rac1 wt GTP bind: 78*; Rab7 wt modul: 86; HRas wt GTP bind: 81; Cdc42 wt GTP: 78*; Rac1 mut GTP: 77*

How did COc1ccc(NS(=O)(=O)c2cc(NC(=O)c3cnccn3)ccc2OC)cc1Br do in these assays?
Rab2A wt mod: 92; Rac1 wt GTP bind: 95; Rab7 wt modul: 92; HRas wt GTP bind: 95; Cdc42 wt GTP: 90; Rac1 mut GTP: 94

What do the screens show for `O=c1[nH]c(N/N=C\c2ccc(F)cc2)nc2ccccc12`?
Rab2A wt mod: 98; Rac1 wt GTP bind: 90; Rab7 wt modul: 100; HRas wt GTP bind: 98; Cdc42 wt GTP: 94; Rac1 mut GTP: 95

Results for CCOc1cc(/C=C2\SC(=O)N=C2N)ccc1O ?
Rab2A wt mod: 80; Rac1 wt GTP bind: 77*; Rab7 wt modul: 90; HRas wt GTP bind: 86; Cdc42 wt GTP: 87; Rac1 mut GTP: 89
